# A selection: hits, their analogues and other compounds. The true share with any hit is near 8.9%.
# KB-3-1 cytotox: KB-3-1 parental cell cytotoxicity; KB-3-1 viability, CellTiter-Glo ATP luminescence, 72 h; AID 1347075; hit rate 1.4% among 400,000; Potency, µM (series often up to 46.1 µM), most hits filed as cytotoxic; further: potency means the concentration at half of the fitted maximal effect; on the % scale 0 is the no-effect control and ±100 the full control effect; nearly all actives have a fitted effect of over 60% in size
#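 Cytotoxicity measured as CellTiter-Glo luminescence after 72 h at 37 C. Compound titrations were pinned onto drug-naive KB-3-1 parental adenocarcinoma cells grown in DMEM with 10% FBS, and normalized data fitted to concentration-response curves.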
# D3 antag: blocks the human D3 dopamine receptor; hit rate 2.5% among 360,000; max response, negative = inhibition, %; P35462; D3R cells, DiscoveRx beta-arrestin luminescence, antagonist mode; stronger effect = lower value; in the data active means max response below about -50%; inconclusive means no clear call, values can overlap the other calls; further: on the % scale 0 is the no-effect control and ±100 the full control effect
# Target sequence (P35462 whole entry, looked up): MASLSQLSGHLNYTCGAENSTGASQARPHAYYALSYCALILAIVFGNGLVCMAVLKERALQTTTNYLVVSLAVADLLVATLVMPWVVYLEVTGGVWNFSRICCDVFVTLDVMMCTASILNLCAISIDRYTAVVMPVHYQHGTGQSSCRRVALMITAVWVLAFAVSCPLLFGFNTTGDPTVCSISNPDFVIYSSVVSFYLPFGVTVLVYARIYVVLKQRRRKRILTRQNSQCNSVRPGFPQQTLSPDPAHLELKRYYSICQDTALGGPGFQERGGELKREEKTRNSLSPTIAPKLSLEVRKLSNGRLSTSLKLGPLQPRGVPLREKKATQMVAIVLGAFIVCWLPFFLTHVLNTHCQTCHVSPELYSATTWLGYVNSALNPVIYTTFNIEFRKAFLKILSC
#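 Cells plated overnight at 1500 cells/well, then exposed to library compounds with dopamine controls for 90 minutes at 37 degrees C. DiscoveRx reagent added for 30–60 minutes at room temperature; luminescence read, quantitative HTS format.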
# MCF10A rereplic: induces DNA re-replication in MCF 10a normal breast cells. Potency, µM (series often up to 46.1 µM), without a hit: top-dose activity, positive = re-replication, most hits filed as activators. AID 624296. MCF 10A DNA re-replication, Hoechst nuclear intensity, 48 h. hit rate 2.9% among 350,000; further: potency means the concentration at half of the fitted maximal effect; % of control where 0% means no effect; nearly all actives have a fitted effect of over 50% in size
# KB-V1 cytotox: KB-V1 MDR subline cytotoxicity | Potency, µM (highest dose often 46.1 µM), usual class: cytotoxic | KB-V1 MDR cells viability, CellTiter-Glo, 72 h | AID 1347076 | hit rate 3.4% among 400,000; further: potency means the concentration at half of the fitted maximal effect; on the % scale 0 is the no-effect control and ±100 the full control effect; nearly all actives have a fitted effect of over 60% in size
#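 KB-V1, DMEM (no phenol red) + 10% FBS; cpd pin-transferred, titration series; 72 h, 37 degrees C; CellTiter-Glo, luminescence. Data normalized, curve-fit.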
# SW480 rerep: inducers of DNA re-replication in SW480 colon cancer cells; SW480 DNA re-replication, Hoechst DNA content imaging, 48 h; Potency, µM (series often up to 46.1 µM), without a hit: top-dose re-replication activation, actives largely listed as activators; hit rate 1.8% among 340,000; further: potency means the concentration at half of the fitted maximal effect; % of control where 0% means no effect; nearly all actives have a fitted effect of over 55% in size
#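 Image-based DNA-content assay: after two days of treatment, nuclei were labelled with the DNA dye Hoechst and imaged, and hits were compounds raising the count of nuclei showing high fluorescence intensity.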
# DRD3 agonist: D3 dopamine receptor (human) agonism | P35462 | D3R DiscoveRx beta-arrestin cells, luminescence, 90 min | max activation, % | hit rate 0.58% among 410,000 | AID 652048; in the data active means max activation above about 30%; further: 0% is about no effect
#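 Agonist-mode cell screen: cells plated at 1500/well and incubated overnight at 37 °C, then exposed to library compounds for 90 min at 37 °C. Detection reagent was added for 30–60 min at room temperature, and luminescence was read.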
# An asterisk follows results filed as active; i = inactive; ? = inconclusive; . = no result shown; ! = not confirmed by another sample; [ ] = another dose, or the depositor's remark. Unless noted, the call rests on the fitted dose curve; in most records, active means well fitted curve in the direction sought with a large enough effect; inconclusive means small, poorly fitted or top-dose-only effect, or another doubt; inactive means no such curve, though single readings can be large; an effect the other way counts as inactive or inconclusive.
SMILES,KB-3-1 cytotox,D3 antag,MCF10A rereplic,KB-V1 cytotox,SW480 rerep,DRD3 agonist
COC(=O)c1cccc(-n2sc3ccccc3c2=O)c1,i,-60*,?,i,40%,-35
CC(C)(C)CC(C)(C)c1ccc(O)c(Cc2ccc(Cl)cc2Cl)c1,?,81,30µM*!,?,3%,26
Cc1cc(N2CCN(C)CC2)nc2ccc(NC(=O)c3ccc4c(c3)OCO4)cc12,7.3µM*,-76*,?,i,27%,-6
OCCN1CCN(CCSc2ccccc2)CC1,i,-61*,?,i,?,-5
COc1ccc(S(=O)(=O)Nc2cccc(-c3ccc4nncn4n3)c2)cc1,5.8µM*,14,5.8µM*,?,3.5µM*,0
CCc1nc2ccccc2n1CCc1ccccc1,i,-18,?,i,4%,-5
CCCCCCc1cc2cc(-c3nnc(-c4cccc(Cl)c4)o3)c(=O)oc2cc1O,.,.,.,.,.,-15
Cc1ccc(C(=O)NNC2=Nc3cccc4cccc2c34)cc1,?,-74*,6%,9.2µM*,-4%,-25
COc1ccc(C2CC(=O)N(Cc3ccc(F)cc3)c3ccccc3S2)cc1 (centres undefined),?,.,.,15µM*,.,18
COCCCNC(=O)C[C@@H]1C[C@@]2(C(=O)OC)CC(C)(C)CC=C2N(Cc2cccc3ccccc23)C1=O,i,-11,.,?,.,5
CCOC(=O)C1=C(C)N(c2ccc(OC)cc2)C(=O)/C1=C\c1ccc(O)c(OCC)c1,i,-26,?,i,1%,-2
CCCN(CCC)CCNC(=O)c1cc(Sc2ccc(Cl)cc2)nc2ccccc12,.,.,.,.,.,-17
Nc1c(-c2ccc(Cl)cc2)cnn1-c1cccc(C(F)(F)F)c1,i,-18,10%,i,0%,-10
O=[N+]([O-])c1ccc(/C=N/NC(=S)Nc2ccc(Cl)cc2Cl)s1,?,-56*,?,?,21µM*,-19
Cc1ccc2c(c1)c1ncnc(N3CCN(c4ccccc4)CC3)c1n2C,i,0,?,?,-1%,7
CN(C)c1ccc2nc3ccc(=[N+](C)C)cc-3sc2c1,?,-60*,-9%,?,?,-21
CS(=O)(=O)N(CC(=O)Nc1cccc(Cl)c1Cl)c1ccccc1,i,-3,-176%[0.0737 µM],i,5%,0
Cc1sc2ncnc(SCC(=O)c3cccs3)c2c1C,?,43,17%,16µM*,3%,11
COc1cccc(C(C)(O)c2nc(-c3ccccc3C)cs2)c1 (centres undefined),i,12,.,i,.,2
Cc1cccc(-n2c(=O)c3c(c4cc(C)ccc4n3C)n(CC(=O)N3CCCC3)c2=O)c1,i,.,.,?,.,-2
COC1(OC)C(/C=C/c2ccc(C)cc2)C(C#N)(C#N)C1(OC)OC (centres undefined),?,-22,18µM*,i,?,-3
O=S(=O)(c1ccc(NC(=S)Nc2ccc3c(c2)OCO3)cc1)N1CCOCC1,i,-6,14%,?,-4%,1
COc1cccc(-n2c(-c3ccccc3F)nc3c(cnn3-c3ccc(C)cc3)c2=O)c1,16µM*,.,.,i,.,-15
O=[N+]([O-])c1ccc(O)c(N=Cc2sc3ccccc3c2O)c1,16µM*,-83*,-33%,4.1µM*,?,-26
Cc1cccc(NC(=O)CNC(=O)COc2ccc(C(=O)c3ccc(F)cc3)cc2)c1C,6.5µM*,0,15µM*,?,?,3
SMILES,KB-3-1 cytotox,D3 antag,MCF10A rereplic,KB-V1 cytotox,SW480 rerep,DRD3 agonist
Cc1cc2c(cc1S(=O)(=O)Nc1cc(C(F)(F)F)cc(C(F)(F)F)c1)OCC(=O)N2,i,.,.,i,.,-15
Cc1ccc(CN(Cc2ccco2)c2cnc(S(C)(=O)=O)nc2C(=O)Nc2ccccc2Br)o1,i,.,.,i,.,4
COc1ccc(OCc2nc3ccccc3n2Cc2ccccc2Cl)cc1,i,.,.,i,.,5
O=C(CSc1oc(-c2ccco2)nc1S(=O)(=O)c1ccc(Cl)cc1)Nc1ccc(F)cc1,i,.,.,?,.,-6
COc1cccc(Cl)c1NC(=O)N1CCc2c([nH]c3ccccc23)C1C(F)(F)F (centres undefined),i,-21,5.8µM*,i,?,5
CCOC(=O)c1cccc(NC(=O)CCc2c(C)nn(-c3ccc(N4CCCC4)nn3)c2C)c1,.,.,.,.,.,2
CC(=O)c1cc2cccc(OC3(C)CCN(Cc4ccc(-c5ccccn5)cc4)C3)c2o1 (centres undefined),i,-53*,.,i,.,-10
Clc1ccc(-c2nnc(-c3ccco3)nc2N2CCCCC2)cc1,i,7,?,18µM*,-2%,-2
CCOC(=O)c1sc(Nc2nc3c(OC)cccc3s2)cc1C,i,0,23µM*,?,?,12
Nc1nnnn1/N=C/c1cc(Cl)ccc1O,i,14,8%,?,8%,1
Cn1c(=NC(=O)CS(=O)(=O)c2ccccc2)sc2cc(F)ccc21,i,-4,.,i,.,-4
CCCCn1c(=NC(=O)c2c(-c3c(F)cccc3Cl)noc2C)c(C(=O)OCC)cc2c(=O)n3ccccc3nc21,i,.,.,i,.,-14
Cc1cc(C)cc(NC(=O)N2CCC(N3CCCCC3)CC2)c1,i,.,.,i,.,-5
CCN(CC)CCCN(Cc1cc2ccc(C)c(C)c2[nH]c1=O)C(=O)NC1CCCCC1,i,-57*,-24%,i,14%,-55
O=C(Nc1ccccc1)N1CCN(c2cccc(C(F)(F)F)c2)CC1,i,16,-8%,?,-7%,-19
CC(=O)NC12CC3CC(C1)CC(C(=O)Nc1ccc(C)c(S(=O)(=O)N4CCCCCC4)c1)(C3)C2,?,0,5%,21µM*,2%,-2
CCc1ccc(NC(=O)c2sc3nc(C)nc(N4CCN(c5ccccn5)CC4)c3c2C)cc1,i,17,?,?,17%,-4
CN1CCN(/C=N/c2c(C#N)cnn2-c2ccccc2)CC1,i,?,18%,i,-12%,-11
Cc1nn(CC(=O)NCCCN2CCC(Cc3ccccc3)CC2)c(=O)c2cc(-c3ccccc3)nn12,?,-88*,-9%,i,?,3
